Reference: PubChem BioAssay
Activity calls are given as the source filed them. Unless noted, no rule for the calls is given here.

Key:
[1] = system: XIP peptide (Xip251-270) binding; experiment: small-molecule binders of XIP peptide, primary screen, biochemical, small-molecule microarray, fluorescence 635/667 nm, 0.1 µg/mL protein (AID 1182); settings: fluorescent protein binding, 635 nm, higher = more signal, called active from +8 up or from −8 down
XIP peptide (Xip251-270) = experiment: small-molecule binders of XIP peptide, primary screen, biochemical, small-molecule microarray, fluorescence 635/667 nm, 0.5 µg/mL protein (AID 1183); settings: small-molecule microarray binding, fluorescence 635 nm; higher = more signal
[2] = Plasmodium falciparum growth inhibition, primary screen, strain 3D7, DAPI fluorescence, 100 nL (AID 1184);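 also: parasites grown inside human red blood cells in medium with human serum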; settings: P. falciparum 3D7 growth, 3 d, higher = more signal
[3] = target: Homeobox protein Hox-A13 (Mus musculus) (UniProt Q62424); experiment: inhibitors of HoxA13-DNA binding, primary screen, biochemical, fluorescence polarization, labeled oligonucleotide (AID 1185); settings: 15 min, higher = more signal, called active from +8 up or from −8 down
[4] = inhibitors of hydroxyurea-induced Chk1 phosphorylation, primary screen, imaging, HeLa, phospho-Chk1 antibody, percent positive cells (AID 1186); settings: hydroxyurea-induced phospho-Chk1 immunofluorescence imaging, higher = more signal
[5] = inhibitors of hydroxyurea-induced Chk1 phosphorylation, primary screen, imaging, HeLa, phospho-Chk1 nuclear intensity (AID 1187); settings: hydroxyurea-induced phospho-Chk1 immunofluorescence imaging, higher = more signal

Sequence of Homeobox protein Hox-A13 (Mus musculus) (Q62424 whole entry, looked up): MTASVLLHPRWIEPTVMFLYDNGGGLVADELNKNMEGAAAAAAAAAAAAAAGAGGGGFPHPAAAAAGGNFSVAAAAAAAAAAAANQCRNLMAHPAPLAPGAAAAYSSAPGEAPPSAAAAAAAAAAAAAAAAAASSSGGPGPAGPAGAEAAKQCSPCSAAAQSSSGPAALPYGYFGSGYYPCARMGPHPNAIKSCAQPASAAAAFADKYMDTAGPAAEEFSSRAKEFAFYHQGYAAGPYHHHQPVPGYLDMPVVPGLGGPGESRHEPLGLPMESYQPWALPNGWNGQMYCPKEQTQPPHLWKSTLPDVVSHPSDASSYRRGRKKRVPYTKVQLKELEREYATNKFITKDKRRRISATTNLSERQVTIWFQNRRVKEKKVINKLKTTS

Row | SMILES | composite z-score [1] | composite z-score (XIP peptide (Xip251-270)) | z-score [2] | z-score [3] | z-score [4] | z-score [5]
1 | [N-]=[N+]=NCc1ccccc1C[C@@]1(C(=O)O)N=C(c2ccc(OCCCO)cc2)O[C@@H]1c1ccccc1N=[N+]=[N-] | -0.321 (inactive) | 0.908 | -2.15 | -4.16 (inactive) | -1.08 (inactive) | -0.884 (inactive)
2 | COCCCNC(=O)[C@@]1(Sc2ccc(C)cc2)CC(=O)N(Cc2cc(C(F)(F)F)cc(C(F)(F)F)c2)[C@@H]1c1ccc(CO)cc1I | -0.291 (inactive) | -0.413 | -0.709 | -1.21 (inactive) | 0.007 (inactive) | 0.283 (inactive)
3 | CC(C)CNC(=O)[C@@]1(C)c2ccccc2C(=O)N(Cc2ccc(OC(F)(F)F)cc2)[C@H]1c1ccc(CO)cc1 | -0.332 (inactive) | -1.4 | -1.12 | -2.24 (inactive) | -0.273 (inactive) | -0.177 (inactive)
4 | [N-]=[N+]=NCc1ccccc1C[C@]1(C(N)=O)N=C(c2ccc(OCCCO)cc2)O[C@H]1c1ccccc1CN=[N+]=[N-] | 1.04 (inactive) | -0.285 | -2.29 | 1.67 (inactive) | -0.442 (inactive) | -0.427 (inactive)
5 | CC(C)C[C@@H]1NC(=O)[C@H]2C[C@@H](C(=O)NCCCCCC[N+](C)(C)C)[C@@H](c3ccc(O)cc3)N2C1=O | 0.28 (inactive) | 0.608 | 1.17 | -3.14 (inactive) | 0.554 (inactive) | 0.61 (inactive)
6 | C=C(COC)/C(=C/C[C@H](OC(C)=O)c1ccc(OCCO)cc1)c1cnc2ccccc2c1 | 0.878 (inactive) | 0.0356 | -3.08 | -3.6 (inactive) | -0.619 (inactive) | -0.632 (inactive)
7 | CC(C)[C@H]1NC(=O)[C@@]23C(=O)N[C@@H](Cc4ccccc4)C2[C@H](C)[C@@]2(C)O[C@H]2C3/C=C/C/C=C\CNC(=O)[C@H](C)NC1=O (stereo partly specified) | -0.311 (inactive) | -0.791 | -0.162 | -6.31 (inactive) | 0.126 (inactive) | 0.42 (inactive)
8 | C=C(/C(=C/C[C@@H](OC(=O)c1ccncc1)c1ccc(CO)o1)c1cnc2ccccc2c1)C(C)C | 1.11 (inactive) | 0.766 | -0.599 | -4.89 (inactive) | -0.33 (inactive) | -0.232 (inactive)
9 | CCCN1C(=O)[C@@]2(CCS(=O)(=O)c3ccccc3)N=C(c3ccc(OCCCO)cc3)O[C@H]2c2ccccc21 | 0.261 (inactive) | 0.678 | -2.56 | -3.2 (inactive) | 0.128 (inactive) | 0.371 (inactive)
10 | C=C(CCCC)C(=O)CC[C@@H](OC(=O)c1cccnc1)c1cccc(OCCO)c1 | 1.48 (inactive) | 0.702 | -2.81 | -3.79 (inactive) | -0.279 (inactive) | -0.326 (inactive)
11 | C/C(=N\O)C(=O)NCCCCCNC(=O)OCc1ccccc1 | 0.759 (inactive) | 0.58 | 0.574 | -0.408 (inactive) | -0.103 (inactive) | -0.394 (inactive)
12 | Cc1ccc(S[C@]2(C(=O)NCCCN(C)C)CC(=O)N(Cc3ccccc3)[C@@H]2c2ccc(CO)cc2I)cc1 | 0.066 (inactive) | 0.119 | 0.0943 | -2.06 (inactive) | 0.379 (inactive) | 0.637 (inactive)
13 | C=CCC(OC(C)=O)[C@@H]1[C@@H](N(Cc2cccc3ccccc23)C(=O)c2ccc(C)cc2)c2cc(OCCCO)ccc2N1C(=O)c1ccc(-c2ccccc2)cc1 (stereo partly specified) | -0.115 (inactive) | 0.481 | -1.93 | -0.128 (inactive) | -0.35 (inactive) | -0.844 (inactive)
14 | CCCC=C(CCC)[C@@H](NS(=O)(=O)c1ccc(C(F)(F)F)cc1)c1ccc(-c2ccccc2)cc1 | 0.14 (inactive) | 0.0936 | -0.334 | -1.61 (inactive) | -0.208 (inactive) | -0.144 (inactive)
15 | COC(=O)[C@@]1(Cc2ccc(OC)cc2)[C@H]2c3cc(C(=O)N(C)C)n(CCc4ccc(OC)c(Br)c4)c3C[C@H]2CN1C(=O)c1ccccc1 | 0.717 (inactive) | 0.351 | -1.28 | -0.511 (inactive) | 1.02 (inactive) | 0.463 (inactive)
16 | O=C1O[C@H](c2ccccc2)[C@H](c2ccccc2)N2[C@H]1[C@@H](C(=O)NC[C@H](O)c1ccccc1)[C@]1(C(=O)Nc3ccc(C#CC4(O)CCCCCC4)cc31)[C@H]2c1ccc(OCCO)cc1 | -0.342 (inactive) | 0.799 | -1.45 | 0.199 (inactive) | -0.309 (inactive) | -0.412 (inactive)
17 | CCCNC(=O)[C@@H]1c2ccccc2C(=O)N(Cc2cc(F)cc(C(F)(F)F)c2)[C@H]1c1ccc(CO)cc1 | 0.395 (inactive) | 0.801 | -0.43 | -2.12 (inactive) | -0.438 (inactive) | -0.142 (inactive)
18 | Cc1ccc(S[C@]2(C(=O)O)CC(=O)N(Cc3cc(C(F)(F)F)cc(C(F)(F)F)c3)[C@@H]2c2ccc(CO)cc2I)cc1 | -0.313 (inactive) | 0.761 | -0.48 | -2.32 (inactive) | 0.407 (inactive) | 1.08 (inactive)
19 | CC(C)CN1C(=O)[C@@]2(Cc3ccccc31)c1ccccc1C(=O)N(C1CCCCC1)[C@H]2c1ccc(CO)cc1 | 1.15 (inactive) | -0.906 | -1.38 | -0.429 (inactive) | -0.81 (inactive) | -1.17 (inactive)
20 | COCCOC(=O)N1C(=O)[C@@]2(c3cc(C#CC4=CCCCC4)ccc31)[C@H](C(=O)NC[C@H](O)c1ccccc1)[C@H]1C(=O)O[C@H](c3ccccc3)[C@H](c3ccccc3)N1[C@@H]2c1ccccc1OCCO | 0.51 (inactive) | 0.681 | -2.02 | 1.22 (inactive) | 0.443 (inactive) | 0.384 (inactive)
21 | Cc1ccc(N2C(=O)c3ccccc3[C@@H](C(=O)NCc3ccccc3)[C@@H]2c2ccc(CO)cc2)nc1 | -0.337 (inactive) | -0.98 | -0.432 | -0.681 (inactive) | -0.639 (inactive) | -0.627 (inactive)
